# Measurements from PubChem BioAssay.
# Several values for one entry are separate records, joined by “and”; a condition that tells them apart may be missing. Equal values may be shown once. Activity calls are given as the source filed them. Unless noted, no stated cut-off is given here; in the data, active means inhibition above about 80%; inactive means the rest.
# Key:
# [1] = growth inhibition, single agent or in combination, cell-based, chromothripsis tumors, cisplatin or BGB combos (AID 1671449); settings: LFS_MB_P medulloblastoma cells;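 further: cells exposed for 96 hours; 0% = vehicle DMSO and 100% = killing by high DMSO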
# [2] = growth inhibition, single agent and combos, cell-based, chromothripsis tumors, cisplatin or BGB combos (AID 1671450); settings: HDN33 neuroblastoma cells, stronger effect = higher value;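 further: cells exposed to compound for four days; 0% = vehicle DMSO and 100% = cell killing by high DMSO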
# [3] = growth inhibition, single agents and combos, ICB984, cell-based, cisplatin or BGB combos, synergistic combos for chromothripsis tumors (AID 1671451; call rule not given here;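 further: cells exposed for 96 hours before readout; 0% = vehicle DMSO and 100% = killing by high DMSO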); settings: ICB984 medulloblastoma cells, drug combinations, stronger effect = higher value
# [4] = growth inhibition, single agents and combos, LFS_MB_1R, cell-based, cisplatin or BGB combos, synergistic combos for chromothripsis tumors (AID 1671452); settings: LFS_MB_1R medulloblastoma cells, stronger effect = higher value;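 further: cells exposed for 96 hours before readout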
# [5] = growth inhibition, single agents and combos, HTB85, cell-based, BGB or cisplatin IC20 combos, synergistic combos for chromothripsis tumors (AID 1671453); settings: HTB85 osteosarcoma cells, drug combinations, stronger effect = higher value;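 further: cells exposed for 96 hours before readout; 0% = vehicle DMSO and 100% = high DMSO killing control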
# [6] = growth inhibition, single agents and combos, CRL2098, cell-based, BGB or cisplatin IC20 combos, synergistic combos for chromothripsis tumors (AID 1671454); settings: CRL2098 osteosarcoma cells, drug combinations, stronger effect = higher value;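 further: cells exposed for 96 h before readout; 0% = vehicle DMSO and 100% = killing by high DMSO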
# [7] = growth inhibition, single agents and combos, HD-MB03, cell-based, BGB or cisplatin IC20 combos, synergistic combos for chromothripsis tumors (AID 1671455; in the data active means inhibition above about 83%;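 further: 0% = vehicle DMSO and 100% = high DMSO as cytotoxic control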); settings: HD-MB03 medulloblastoma cells, stronger effect = higher value
# [8] = growth inhibition, single agents and combos, UWB1.289, cell-based, BGB or cisplatin combos, synergistic combos for chromothripsis tumors (AID 1671456); settings: UWB1.289 ovarian carcinoma cells, stronger effect = higher value;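 further: cells exposed to compound for four days; 0% = vehicle DMSO and 100% = killing by high DMSO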
# [9] = growth inhibition, single agents and combos, LFS_MB_2R, cell-based, cisplatin combos, synergistic combos for chromothripsis tumors (AID 1671457); settings: LFS_MB_2R medulloblastoma cells, stronger effect = higher value;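 further: cells exposed to compound for four days before readout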
# [10] = growth inhibition, MDA-MB-436, cell-based, BGB or cisplatin combos, synergistic combos for chromothripsis tumors (AID 1671458; call rule not given here;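 further: cells exposed for 96 hours; 0% = vehicle DMSO and 100% = killing by high DMSO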); settings: MDA-MB-436 breast carcinoma growth inhibition, drug combinations, stronger effect = higher value
# [11] = UWB1.289_BRCA1 ovarian cancer growth, cell-based, BGB or cisplatin combinations (AID 1671459); settings: UWB1.289 BRCA1 ovarian carcinoma, drug combinations, stronger effect = higher value
# [12] = drug combination toxicity in non-malignant astrocytes – cell-based, BGB or cisplatin IC20 combos, cytotoxicity control for chromothriptic childhood tumor combination screen (AID 1671460); settings: Human astrocytes, viability inhibition, drug combinations, at 0.5 µM, stronger effect = higher value;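 further: cells exposed to compounds for 96 hours before viability readout; 0% = vehicle and 100% = killing control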
# [13] = BT084 cell growth, single and combined drugs, ICGC_MB145, cisplatin and BGB IC40 combos (AID 1671461); settings: BT084 medulloblastoma cells, drug combinations, stronger effect = higher value;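 further: cells exposed to drugs for 96 hours; 0% = vehicle DMSO and 100% = high DMSO full killing control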
# [14] = RCMB18 cell growth, single agent and combined, cisplatin and BGB IC40 combos (AID 1671462); settings: RCMB18 medulloblastoma cells, stronger effect = higher value;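 further: cells exposed to compound for four days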
# [15] = CRL1545 cell growth, single agent and combined, cisplatin and BGB IC20 combos (AID 1671464); settings: CRL1545 osteosarcoma cells, stronger effect = higher value;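 further: cells exposed to compound for 96 hours before readout; 0% = vehicle DMSO and 100% = high DMSO killing control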
# [16] = at 0.5 µM, stronger effect = higher value
# [17] = measured here: combination with BGB IC20, at 0.005 µM
# [18] = measured here: combination with BGB IC40, at 0.005 µM
# [19] = measured here: combination with BGB IC40, at 0.05 µM
# [20] = measured here: combination with cisplatin, at 0.5 µM, stronger effect = higher value
# [21] = measured here: combination with cisplatin, at 5 µM, stronger effect = higher value
# [22] = measured here: with BGB IC20 combination, at 0.5 µM
# [23] = measured here: with cisplatin IC20 combination, at 0.5 µM
# [24] = measured here: 5 uM single agent, at 5 µM
# [25] = measured here: combination with cisplatin, at 0.5 µM
# [26] = measured here: combination with cisplatin, at 5 µM
# [27] = measured here: with BGB IC20, at 0.5 µM
# [28] = measured here: with BGB IC20, at 5 µM
# [29] = measured here: with cisplatin IC20, at 0.5 µM
# [30] = measured here: with cisplatin IC20, at 5 µM
smiles,measurement,setting,value
C=C1CCC(O)CC1=CC=C1CCCC2(C)C1CCC2C(C)C=CC(C)C(C)C (stereo not drawn),inhibition,[1]; [16],-12.3% (inactive)
same,inhibition,[1]; [17],-24.6%
same,inhibition,[1]; [18],-11.2%
same,inhibition,[1]; [19],-19.6%
same,inhibition,[1]; [20],-17.3%
same,inhibition,[1]; [21],-80.9%
same,inhibition,"[2]; BGB combo, at 5 µM",-2.75%
same,inhibition,[2]; at 0.5 µM,5.6% (inactive)
same,inhibition,"[2]; cisplatin combo, at 5 µM",6.61%
same,inhibition,[2]; [22],7.28%
same,inhibition,[2]; [23],3.61%
same,inhibition,"[2]; single agent, at 5 µM",5.11%
same,inhibition,"[3]; BGB IC20 combo, at 0.005 µM",-16.8%
same,inhibition,"[3]; BGB IC40 combo, at 0.005 µM",-28.1%
same,inhibition,"[3]; BGB IC40 combo, at 0.05 µM",22.2%
same,inhibition,[3]; at 0.5 µM,-8.49% (inactive)
same,inhibition,"[3]; cisplatin combo, at 0.05 µM",22.2%
same,inhibition,"[3]; cisplatin combo, at 0.5 µM",-55.6%
same,inhibition,"[3]; cisplatin combo, at 5 µM",-22.2%
same,inhibition,[3]; [24],-22.8%
same,inhibition,[4]; at 0.5 µM,14.3% (inactive)
same,inhibition,[4]; [19],15.9%
same,inhibition,[4]; [25],28.4%
same,inhibition,[4]; [26],4%
same,inhibition,[5]; at 0.5 µM,-12.4% (inactive)
same,inhibition,[5]; [27],-26.3%
same,inhibition,[5]; [28],9.36%
same,inhibition,[5]; [29],-19%
same,inhibition,[5]; [30],1.54%
same,inhibition,"[5]; single agent, at 5 µM",12%
same,inhibition,[6]; at 0.5 µM,-3.6% (inactive)
same,inhibition,"[6]; measured here: combination with BGB at IC20, at 0.5 µM",-1.76%
same,inhibition,"[6]; measured here: combination with cisplatin at IC20, at 0.5 µM",19.2%
same,inhibition,[7]; at 0.5 µM,-7.66% (inactive)
same,inhibition,"[7]; measured here: combo with BGB at IC20, at 0.5 µM",-6.27%
same,inhibition,"[7]; measured here: combo with cisplatin at IC20, at 0.5 µM",-11.7%
same,inhibition,[8]; at 0.5 µM,-2.68% (inactive)
same,inhibition,"[8]; measured here: inhibition with BGB combination, at 0.05 µM",-16.7%
same,inhibition,"[8]; measured here: inhibition with cisplatin combination, at 0.05 µM",-7.51%
same,inhibition,[9]; at 0.5 µM,-22.6% (inactive)
same,inhibition,[9]; [25],-24.1%
same,inhibition,[9]; [26],-14.6%
same,inhibition,[10]; at 0.5 µM,-12.5% (inactive)
same,inhibition,"[10]; measured here: BGB combination, at 0.5 µM",-17.5%
same,inhibition,"[10]; measured here: BGB combination, at 5 µM",-14.8%
same,inhibition,"[10]; measured here: cisplatin combination, at 0.5 µM",-15.7%
same,inhibition,"[10]; measured here: cisplatin combination, at 5 µM",-13.9%
same,inhibition,"[11]; BGB combination, concentration series, at 5 µM",18.4%
same,inhibition,[11]; at 0.5 µM,-4.82% (inactive)
same,inhibition,"[11]; cisplatin combination, concentration series, at 5 µM",27.5%
same,inhibition,[12],2.39% (inactive)
same,inhibition,[12]; measured here: combo with BGB IC20,0.485%
same,inhibition,[12]; measured here: combo with cisplatin IC20,-12%
same,inhibition,[13]; at 0.5 µM,-17.5% (inactive)
same,inhibition,"[13]; cisplatin combination, at 0.5 µM",-35.1%
same,inhibition,"[13]; cisplatin combination, at 5 µM",-77.9%
same,inhibition,"[13]; measured here: BGB IC40 combination 0.05 uM, at 0.05 µM",22.6%
same,inhibition,"[13]; single agent, at 5 µM",-13.5%
same,inhibition,[14]; at 0.5 µM,-6.63% (inactive)
same,inhibition,"[14]; cisplatin combo, at 5 µM",-19.4%
same,inhibition,"[14]; measured here: BGB IC40 combination, at 0.05 µM",-24%
same,inhibition,[14]; [25],-21.7%
same,inhibition,"[14]; single agent, at 5 µM",-13.3%
same,inhibition,[15]; at 0.5 µM,-21.7% (inactive)
same,inhibition,[15]; [22],16.4%
same,inhibition,[15]; [23],-40.8%
same,inhibition,"[15]; single agent, at 0.05 µM",37.2%
same,inhibition,"[15]; single agent, at 5 µM",10.9%
CCCCCCCCCC(=O)N[C@@H](Cc1c[nH]c2ccccc12)C(=O)N[C@@H](CC(N)=O)C(=O)N[C@@H](CC(=O)O)C(=O)NC1C(=O)NCC(=O)N[C@@H](CCCN)C(=O)N[C@@H](CC(=O)O)C(=O)N[C@H](C)C(=O)N[C@@H](CC(=O)O)C(=O)NCC(=O)N[C@H](CO)C(=O)N[C@@H](C(C)CC(=O)O)C(=O)N[C@@H](CC(=O)c2ccccc2N)C(=O)OC1C (stereo partly drawn),inhibition,[1]; [16],-27.6% (inactive) and -32.6% (inactive)
same,inhibition,[1]; [17],1.22% and 8.36%
same,inhibition,[1]; [18],-33.3% and -6.15%
same,inhibition,[1]; [19],-27.1% and -21.6%
same,inhibition,[1]; [20],-42.5% and -64.3%
same,inhibition,[1]; [21],-23.7% and -0.57%
same,inhibition,"[2]; BGB combo, at 5 µM",-9.1% and -17.9%
same,inhibition,[2]; at 0.5 µM,-7.65% (inactive) and -14% (inactive)
same,inhibition,"[2]; cisplatin combo, at 5 µM",17.9% and -21%
same,inhibition,[2]; [22],-19% and -14.2%
same,inhibition,[2]; [23],5.61% and -17.4%
same,inhibition,"[2]; single agent, at 5 µM",5.14% and 4.37%
same,inhibition,"[3]; BGB IC20 combo, at 0.005 µM",-14.8% and 0.272%
same,inhibition,"[3]; BGB IC40 combo, at 0.005 µM",-10.2% and -12.9%
same,inhibition,"[3]; BGB IC40 combo, at 0.05 µM",-9.03% and -26.8%
same,inhibition,[3]; at 0.5 µM,-38.5% (inactive) and -18.4% (inactive)
same,inhibition,"[3]; cisplatin combo, at 0.05 µM",-12.1% and -31.4%
same,inhibition,"[3]; cisplatin combo, at 0.5 µM",-42.4% and -16.6%
same,inhibition,"[3]; cisplatin combo, at 5 µM",-27.4% and -22.6%
same,inhibition,[3]; [24],-18.7% and 2.31%
same,inhibition,[4]; at 0.5 µM,-6.57% (inactive) and -6.58% (inactive)
same,inhibition,[4]; [19],-2.79% and -15.2%
same,inhibition,[4]; [25],7.06% and -22.9%
same,inhibition,[4]; [26],-14.1% and 4.93%
same,inhibition,[5]; at 0.5 µM,-0.19% (inactive) and -22.1% (inactive)
same,inhibition,[5]; [27],1.21% and -18.4%
same,inhibition,[5]; [28],41% and -9.81%
same,inhibition,[5]; [29],-11.7% and -35.1%
same,inhibition,[5]; [30],-35% and -23.5%
same,inhibition,"[5]; single agent, at 5 µM",-14.9% and -5.13%
